Data taken from PMC4336329 (PLoS ONE, 2015).
In all, about 310,000 compounds went through this assay and about 2,200 (0.71%) showed an effect of 50% or more. The effect is printed as a negative number. The sample holds strong results, similar compounds and a random draw of the others, so the mix is not that of the screen.

What follows are compounds tested against human ether-à-go-go-related gene (hERG) potassium channel (human, UniProt Q12809) (assay: primary screen, population patch clamp on CHO cells stably expressing hERG; higher = less effect of the substance).
Sequence of human ether-à-go-go-related gene (hERG) potassium channel (Q12809 whole entry, looked up): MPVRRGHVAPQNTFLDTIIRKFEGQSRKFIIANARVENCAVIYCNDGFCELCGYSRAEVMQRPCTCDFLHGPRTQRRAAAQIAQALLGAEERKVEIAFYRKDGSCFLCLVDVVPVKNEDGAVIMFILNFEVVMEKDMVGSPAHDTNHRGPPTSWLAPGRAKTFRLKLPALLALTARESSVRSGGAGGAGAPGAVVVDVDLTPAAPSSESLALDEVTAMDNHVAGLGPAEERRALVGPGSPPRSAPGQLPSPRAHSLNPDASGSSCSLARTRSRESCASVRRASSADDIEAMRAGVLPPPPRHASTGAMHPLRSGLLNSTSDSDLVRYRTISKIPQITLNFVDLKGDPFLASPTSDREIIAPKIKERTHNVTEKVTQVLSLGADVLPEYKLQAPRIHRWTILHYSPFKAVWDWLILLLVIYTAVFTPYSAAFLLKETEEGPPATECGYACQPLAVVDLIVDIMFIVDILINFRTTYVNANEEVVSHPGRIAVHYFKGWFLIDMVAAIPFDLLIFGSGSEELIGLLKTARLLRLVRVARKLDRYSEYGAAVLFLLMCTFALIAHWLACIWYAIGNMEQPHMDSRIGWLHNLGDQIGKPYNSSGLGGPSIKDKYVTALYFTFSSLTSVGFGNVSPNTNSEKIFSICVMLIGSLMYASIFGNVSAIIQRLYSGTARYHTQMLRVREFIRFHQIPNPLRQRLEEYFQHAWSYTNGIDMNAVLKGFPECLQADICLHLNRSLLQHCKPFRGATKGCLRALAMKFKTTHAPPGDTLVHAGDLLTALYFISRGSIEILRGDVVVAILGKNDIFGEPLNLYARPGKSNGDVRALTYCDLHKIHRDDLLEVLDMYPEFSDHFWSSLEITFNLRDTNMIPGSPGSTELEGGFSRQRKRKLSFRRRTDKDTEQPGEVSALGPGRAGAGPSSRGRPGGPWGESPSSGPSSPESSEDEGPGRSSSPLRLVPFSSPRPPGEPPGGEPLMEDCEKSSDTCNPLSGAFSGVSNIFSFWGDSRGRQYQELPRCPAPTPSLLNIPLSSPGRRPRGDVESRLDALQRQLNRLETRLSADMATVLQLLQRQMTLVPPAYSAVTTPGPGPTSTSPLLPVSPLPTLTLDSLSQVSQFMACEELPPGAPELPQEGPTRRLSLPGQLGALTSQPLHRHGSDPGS

Structure (SMILES)	hERG current change (%, negative = inhibition) at 1uM
CC(C)C(OC(=O)c1cccs1)C(=O)NCc1ccco1 (centres unmarked)	12.2%
COc1cc(C(=O)N2CCN(CCCc3ccccc3)CC2)cc(OC)c1OC	3.21%
Cc1csc(N2CCCC2c2nc3cc(Cl)c(N4CCCCC4)cc3n2CCOCCO)n1 (centres unmarked)	-2.57%
O=C(c1cn(-c2ccccc2)nc1-c1cccs1)N1CCOCC1	4.92%
N=c1c(C(=O)NC2CCCC2)cc2c(=O)n3ccccc3nc2n1CC1CCCO1 (centres unmarked)	-94.4%
COCCN1CCN(C(=O)C2CCC(=O)N(Cc3ccccc3F)C2)CC1 (centres unmarked)	9.05%
CC(C)=CCN1CCN(Cc2ccc3nsnc3c2)CC1CCO (centres unmarked)	4.93%
O=C(O)C(=O)O.OC(COCc1ccc(Cl)cc1)CN1CC=C(c2ccccc2)CC1 (centres unmarked)	-84.2%
Cc1ccccc1-c1nc(CN2CCC(C(=O)NCc3ccco3)CC2)c(C)o1	-34.7%
CNC(=O)NC(=O)CSc1nnc(C(F)(F)F)n1C	8.32%
COc1ccc(-c2cc(-c3ccco3)[nH]c(=O)c2C#N)cc1OC	13.5%
CN(C/C=C/c1ccccc1)Cc1cccc2ccccc12.Cl	5.76%
Cc1ccc(S(=O)(=O)NC2CCC(C(=O)O)CC2)cc1 (centres unmarked)	9.17%
Cc1cc(N2CCN(C(=O)c3ccco3)CC2)c2ccccc2n1	-68.6%
COc1nc(OC)nc(N2CCC(C(=O)NCc3ccco3)CC2)n1	-0.721%
CCCCc1n(CC(=O)c2ccc(Cl)cc2)c2ccccc2[n+]1C.[Br-]	10.7%
COc1cccc(NC(=O)CNS(=O)(=O)c2ccc3nc(C)sc3c2)c1	14.5%
CCN(CC1CCCO1)C(=O)c1cc(COc2ccc(OC)cc2Cl)on1 (centres unmarked)	5.36%
COC(=O)C(C(=O)Nc1cccc(Cl)c1C)C1CCCC1 (centres unmarked)	5.04%
CCCSc1nnc2n(N)c(=O)c3ccccc3n12	11.3%
COC(=O)[C@@H]1C[C@]2(OC(=O)c3ccccc3)C=CC(=O)C[C@@H]2N1C(=O)OCc1ccccc1	11.9%
COc1ccccc1N1CCN(CC(O)COCc2cccs2)CC1.Cl (centres unmarked)	0.795%
COc1cccc(-c2nnc(-c3ccco3)o2)c1	14.6%

Structure (SMILES)	hERG current change (%, negative = inhibition) at 1uM
O=P1(Nn2cnnc2)C=C(c2ccccc2)OC(c2ccccc2)=C1	-9.39%
C/C(=N\N=C(c1ccccc1)c1ccccc1)c1ccco1	5.46%
Cc1c(CC(=O)O)c(=O)oc2c(C)c3occ(-c4ccccc4)c3cc12	19.9%
CC(NC(=O)C(=O)NCCN1CCN(C(=O)c2ccc([N+](=O)[O-])cc2)CC1)c1ccccc1 (centres unmarked)	-67.8%
Cc1c(C)c2ccc(OCC(=O)NCCCn3ccnc3)c(C)c2oc1=O	-11.1%
CC1CCC(C(C)C)C(OC(=O)C[n+]2cc(-c3ccc(Cl)cc3)n3c2CCCCC3)C1.[Cl-] (centres unmarked)	-19.9%
Cc1csc(NC(=O)CSc2nnc(-c3ccoc3C)n2Cc2ccco2)n1	-78.4%
COc1cccc(N2CCN(S(=O)(=O)c3ccc(-c4coc(C)n4)cc3)CC2)c1	11.7%
C=CCc1ccc(OCC(O)CN2CCN(c3ccccc3OC)CC2)c(OC)c1.Cl (centres unmarked)	8.86%
O=c1[nH]c(CN2CCN(S(=O)(=O)/C=C/c3ccccc3)CC2)nc2ccccc12	-18.2%
CCN(CC)S(=O)(=O)c1cccc(C(=O)NCCc2ccccc2)c1	-5.67%
Cc1ccc2sc(NNC(=O)C3COc4ccccc4O3)nc2c1C (centres unmarked)	9.9%
CCCN1CCC(=O)N([C@H](COc2ccccc2)CC(C)C)CC1	-48.1%
Cc1c(C(=O)O)c(-c2ccccc2)nn1-c1ccccc1	10.8%
COCCn1c(C)cc(/C=C2\NC(=S)N(C)C2=O)c1C	9.65%
Cc1ccc(C(=O)N/C(=C\c2ccc(-c3cc(Cl)ccc3Cl)o2)C(=O)NCc2cccnc2)cc1	5.35%
Cc1ccc(CNC(=O)CN(Cc2ccccc2)S(C)(=O)=O)cc1	-3.4%
O=C(Nc1ccc2c(c1)OCO2)C1CCN(C(=O)c2ccc([N+](=O)[O-])cc2)CC1	-74.6%
Cc1ccccc1N1CCN(CCCOc2ccc3c(C)cc(=O)oc3c2)CC1	-56.2%
COc1ccc(CCN(C)C/C=C/c2ccccc2)cc1OC	-43.3%
O=C(Nc1ccccc1SCC1CSc2nc3ccccc3c(=O)n21)c1ccccc1 (centres unmarked)	-24.7%
COc1ccc(-c2[nH]ncc2CN2CCC(c3ccncc3)CC2)cc1F	-51.4%
CCOCCCNC(=S)Nc1ccc2nc(N3CCOCC3)cc(C)c2c1	9.64%

Structure (SMILES)	hERG current change (%, negative = inhibition) at 1uM
Cc1ccc(-n2ncc3c2CCCC3NC(=O)c2ccoc2)cc1C (centres unmarked)	-78.5%
CCOC(=O)C1(CCOc2ccccc2)CCN(Cc2cccn2-c2cccnc2)CC1	9.53%
COc1cc(C(=O)NC2CCN(Cc3nnnn3Cc3ccc(F)cc3)CC2)cc(OC)c1OC	3.89%
S=c1[nH]ncn1/N=C/c1ccccc1	14.4%
COc1cc(C(=O)N(CCc2ccccc2)C2=CC3CCC(C2)N3C)cc(OC)c1OC.Cl.O (centres unmarked)	-13.5%
COc1ccc2[nH]c(C(=O)NCc3ccccc3)c(C)c2c1.Cl	10.3%
COc1cc(C(=O)N2CCN(C/C=C/c3ccccc3)CC2)cc(OC)c1OC	-2.2%
Cn1c(C(=O)c2ccccc2[N+](=O)[O-])nc2ccccc21	-9.27%
COCC(C)n1c(C)cc(C(=O)CSc2nnnn2C2CCCC2)c1C (centres unmarked)	5.12%
Cc1ccc(S(=O)(=O)N(CC(O)CN2CCCCC2)c2cccc([N+](=O)[O-])c2)cc1 (centres unmarked)	-73.1%
CCCS(=O)(=O)N1CCN(C(=O)COc2ccc(OC)cc2)CC1.O=C(O)C(=O)O	11.7%
Cl.Nc1ccc2c(c1)OCCOCCOCCOCCOCCO2	-12.2%
Cc1ccccc1OCC(=O)Nc1ccccc1C(=O)NC1CC1	8.41%
COCCNC(=O)C(OC(=O)c1cc2oc(C)cc2n1C)C(C)C (centres unmarked)	7.23%
Cl.OC(COCc1ccc(Cl)cc1)CN1CCCCC1 (centres unmarked)	0.152%
Cl.Fc1cccc(Nc2c3c(nc4ccccc24)CCC3)c1	-9.35%
CN(C)CCCN(C(=O)C1COc2ccccc2O1)c1nc2ccc(F)cc2s1.Cl (centres unmarked)	-64.9%
CC1(C)Cc2cccc(OCC(=O)N3CCN(c4ccc([N+](=O)[O-])cc4)CC3)c2O1	-51.8%
O=C(Cn1cnc(S(=O)(=O)N2CCCCC2)c1)Nc1ccc(OC(F)(F)F)cc1	11.7%
CCCNC(=O)C(Cc1ccc(F)cc1)NC(=O)c1ccc(C#N)cc1 (centres unmarked)	-17.5%
COc1ccc(-[n+]2c(-c3ccccc3)cc(-c3ccc(C)cc3)cc2-c2ccccc2)cc1.[O-][Cl+3]([O-])([O-])[O-]	-52%
C/C(=N\NC(=O)CNC(=O)C(c1ccccc1)c1ccccc1)c1ccc(C(C)(C)C)cc1	2.98%
CCOc1ccc(CN2CCN(Cc3nc(C(C)C)cs3)CC2CCO)cc1 (centres unmarked)	-85.5%

Structure (SMILES)	hERG current change (%, negative = inhibition) at 1uM
O=C(Cc1ccc(Cl)cc1)N1CCc2ccccc2C1	21.7%
O=C(Cn1ncc2c1-c1ccccc1OC2)N1CCN(Cc2ccccc2)CC1	-58%
O=C1CN(S(=O)(=O)c2cccc(C(=O)O)c2)c2ccccc2N1	11.3%
CCOC(=O)C1(Cc2cccc(OC)c2)CCN(Cc2cnc(C)s2)CC1	11%
CCN(CC)CCC(c1ccc(OC)cc1)c1c(O)cc(OC)cc1OC (centres unmarked)	-25.8%
CN(C)C(=O)C12CCC(C)(C(=O)C1Br)C2(C)C (centres unmarked)	14.5%
Cc1ccc2c(c1)nnn2C1CCN(CC(=O)c2ccc(Cl)cc2)CC1	-6.32%
Cc1cccn2c(=O)c3cc(S(=O)(=O)c4ccccc4)c(=N)n(Cc4ccco4)c3nc12	5.3%
Cc1cccc(-n2c(SCC(=O)NC3CCCC3)nnc2-c2ccoc2C)c1	-68.6%
CCN(CC)c1nc2ccccc2c(N)c1-c1ccccc1.O=C(O)C(=O)O	-53.9%
CCOC(=O)Nc1nc(C)c(C(=O)N(C)C)s1	-1.49%
Fc1cccc(C2NC(=S)NC3=C2N2CCC3CC2)c1 (centres unmarked)	1.79%
Cc1cc(Br)ccc1OCCN1CCCC1.O=C(O)C(=O)O	-7.85%
CCOC(=O)Nc1ccc2c(c1)N(C(=O)CCN(C)C)c1ccccc1S2.Cl	-5.69%
O=C(Nc1cccc(-c2cccc(F)c2)c1)C1CCN(C2CCOCC2)CC1	-67.8%
O=C(NCCc1ccc(Cl)cc1)/C(=C/c1cccnc1)NC(=O)c1ccccc1	-53.8%
COc1ccc(-c2[nH]ncc2CN2CCCC(C(=O)c3cccc(OC)c3)C2)cc1 (centres unmarked)	-29.5%
COc1ccc(/C=N/NC(=O)c2ccc(F)cc2)cc1CN1CCc2cc(OC)c(OC)cc2C1C (centres unmarked)	-99.1%
COC/C=C/C1=CC2=CC(=O)C(C)(OC(=O)c3cnc4ccccc4n3)C(=O)C2=CN1C1CC1 (centres unmarked)	9.57%
COc1ccc(C2c3ccc(O)cc3Oc3ncn(Cc4ccco4)c(=N)c32)cc1 (centres unmarked)	-43.5%
